Measurements: the supplement of paper PMC12645437, “Orthogonal IMiD-Degron Pairs Induce Selective Protein Degradation in Cells” (ACS Chemical Biology, 2025)
Whole data set: some 8,300 sequences, median “log2 fold change of degron read counts, EGFP-low vs EGFP+ sorted cells (limma voom), compound-induced degradation” near -1.1, cut for the highest 2% near 3.2. Many of the other results were omitted from the sample, so the highest values are more common in it than they were.

T1: CRBN, Q96SW2
T1 chain: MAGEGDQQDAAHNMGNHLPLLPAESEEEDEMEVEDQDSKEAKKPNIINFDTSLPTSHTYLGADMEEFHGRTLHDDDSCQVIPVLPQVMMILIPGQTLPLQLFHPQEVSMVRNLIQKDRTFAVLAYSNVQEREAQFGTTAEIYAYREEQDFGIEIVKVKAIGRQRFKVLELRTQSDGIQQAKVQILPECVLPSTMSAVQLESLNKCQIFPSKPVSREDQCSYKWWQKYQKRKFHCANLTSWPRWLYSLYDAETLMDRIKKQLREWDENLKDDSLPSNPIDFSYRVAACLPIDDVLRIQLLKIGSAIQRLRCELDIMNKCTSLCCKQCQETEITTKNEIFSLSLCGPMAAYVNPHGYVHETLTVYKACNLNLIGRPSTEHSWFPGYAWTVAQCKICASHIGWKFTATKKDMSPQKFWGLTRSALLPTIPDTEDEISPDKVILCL


Target: T1, CRBN, Q96SW2
Assay: log2 fold change of degron read counts, EGFP-low vs EGFP+ sorted cells (limma voom), compound-induced degradation; higher = more compound-induced degradation of the degron-EGFP fusion; degrons are variants of IKZF1/3 zinc finger 2; compound dose not given here
Settings: Jurkat, 18 h
Procedure: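 Pooled library of 8380 IKZF3 ZF2 degron mutants (positions 146-167 varied within the IKZF3 130-189 degron; only the varied core is printed, flanks not printed) fused to EGFP with IRES-mCherry, lentivirally expressed in Jurkat cells. mCherry+ cells were treated with one IMiD compound for 18 h (dose not stated) and FACS-sorted into EGFP-low and EGFP+ populations. Degron sequences were counted by NGS, and log2FC (EGFP-low vs EGFP+) was estimated by limma voom over 3 biological replicates.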

[1] = compound: compound 19 (5-tert-butyl-thalidomide)
[2] = compound: compound 22 (5-morpholino-thalidomide)
[3] = compound: compound 33 (diphenyl IMiD analogue)
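Further: pooled lentiviral library of zinc finger degron-EGFP fusions in mCherry-positive Jurkat cells, FACS-sorted after compound exposure, with degron abundance counted by next-generation sequencing.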

Row | Sequence | log2 fold change of degron read counts [1] | log2 fold change of degron read counts [2] | log2 fold change of degron read counts [3] | log2 fold change of degron read counts (compound: thalidomide)
1 | FECNICGAHFTQKGNLLRHIKL [46F_47E_49N_50I_52G_53A_54H_55F_67L_, Q9UKT9] | -1.95 | -2.29 | 0.157 | 0.612
2 | FHCEICGAQFTQKGNLLRHIKL [46F_47H_49E_50I_52G_53A_54Q_55F_67L_, Q9UKT9] | 2.66 | 2.64 | 2 | 0.968
3 | FECEICGAQFTQKGNLLRHIKL [46F_47E_49E_50I_52G_53A_54Q_55F_67L_, Q9UKT9] | -0.353 | -0.866 | 1.45 | 2.5
4 | FWCEICGAQFTQKGNLLRHIKL [46F_47W_49E_50I_52G_53A_54Q_55F_67L_, Q9UKT9] | 3.54 | 3.93 | 2.7 | 2.04
5 | FLCEICGAQFTQKGNLLRHIKL [46F_47L_49E_50I_52G_53A_54Q_55F_67L_, Q9UKT9] | 1.29 | -0.49 | 1.79 | 2.07
6 | FMCEICGAQFTQKGNLLRHIKL [46F_47M_49E_50I_52G_53A_54Q_55F_67L_, Q9UKT9] | 0.486 | 0.824 | 2.7 | 1.97
7 | FTCEICGAQFTQKGNLLRHIKL [46F_47T_49E_50I_52G_53A_54Q_55F_67L_, Q9UKT9] | 0.557 | 1.85 | 2.25 | 2.92
8 | FYCEICGAQFTQKGNLLRHIKL [46F_47Y_49E_50I_52G_53A_54Q_55F_67L_, Q9UKT9] | 3.6 | 3.55 | 3.13 | 2.12
9 | FICEICGAQFTQKGNLLRHIKL [46F_47I_49E_50I_52G_53A_54Q_55F_67L_, Q9UKT9] | 0.506 | 2.86 | 3.06 | 3.16
10 | FRCEICGAQFTQKGNLLRHIKL [46F_47R_49E_50I_52G_53A_54Q_55F_67L_, Q9UKT9] | 0.162 | 0.149 | 1.38 | 1.94
11 | FDCEICGAQFTQKGNLLRHIKL [46F_47D_49E_50I_52G_53A_54Q_55F_67L_, Q9UKT9] | 2.04 | 0.951 | -0.0023 | 1.29
12 | FFCEICGAQFTQKGNLLRHIKL [46F_47F_49E_50I_52G_53A_54Q_55F_67L_, Q9UKT9] | 3.67 | 3.67 | 2.56 | 1.93
13 | FQCEICGAQFTQKGNLLRHIKL [46F_47Q_49E_50I_52G_53A_54Q_55F_67L_, Q9UKT9] | 0.962 | 2.24 | 2.41 | 3.56
14 | FNCPICGAEFTQKGNLLRHIKL [46F_47N_49P_50I_52G_53A_54E_55F_67L_, Q9UKT9] | 1.92 | 0.348 | 0.475 | 0.897
15 | FECDICGARFTQKGNLLRHIKL [46F_47E_49D_50I_52G_53A_54R_55F_67L_, Q9UKT9] | -0.106 | -1.6 | -0.318 | 1.69
16 | FRCPICGHKFTQKGNLLRHIKL [46F_47R_49P_50I_52G_53H_54K_55F_67L_, Q9UKT9] | -2.46 | -2.78 | -1.61 | -1.55
17 | FSCNQCGRMFTQKGNLLRHIKL [46F_47S_49N_50Q_52G_53R_54M_55F_67L_, Q9UKT9] | -2.45 | -3.15 | -2.32 | -2.79
18 | FHCNQCGHKFTQKGNLLRHIKL [46F_47H_49N_50Q_52G_53H_54K_55F_67L_, Q9UKT9] | -2.56 | -3.05 | -2.84 | -2.45
